Results on eleven substances are retold here after ChEMBL document CHEMBL1201862, “PubChem BioAssay data set” (2004).

In all, about 57,000 sequences went through this assay and about 4,300 (7.5%) were called active. No stated cut-off is given here; in the data, active = GI50 up to about 1.1 µM and inactive = higher. These entries were drawn from the full list. Potency and affinity values are given separately.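 96-well plates; 48 h exposure; 5 concentrations. Endpoints by linear interpolation between flanking doses. Not reached: highest tested concentration assigned. The concentration for 50% growth inhibition is given as GI50.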

For the test, the system named is HT-29. The test is described as follows: NCI tumour cell line growth inhibition, 48 h.
Turning to “cis-Bis[[(trimethylsilyl)methyl]amino]tetrachloroplatinum(IV), CHEMBL2146191”, the GI50 was determined as 4.11 µM.

“[Bis(aminomethyl)pentamethylenesilane]tetrachloropaltinum(IV), CHEMBL2146204” registered a GI50 of 1.57 µM.

In turn, “[Bis(aminomethyl)tetramethylenesilane]tetrachloropaltinum(IV), CHEMBL2146189” returned a GI50 of 4.9 µM. The same measure for “[Bis(aminomethyl)pentamethylenesilane]dichloropaltinum(II), CHEMBL2146202”: 3.19 µM; for CISPLATIN, CHEMBL11359: 7.93 µM. The substance “[Bis(aminomethyl)dimethylsilane]dichloroplatinum (II), CHEMBL2146201” yielded a GI50 of 18.1 µM.

“[Bis(aminomethyl)dimethylsilane]tetrachloroplatinum(IV), CHEMBL2146190” showed a GI50 of 5.28 µM. The substance “[Bis(aminomethyl)ethylmethylsilane]tetrachloroplatinum(IV), CHEMBL2146192” gave a GI50 of 1.57 µM. Consider “mu-(1,7-nanodiamine-N,N')bis-(cis-aminedichloroplatimum (II)), CHEMBL2146215”, for which the GI50 stood at 42.7 µM.

Take “[Bis(aminomethyl)tetramethylenesilane]dichloropaltinum(II), CHEMBL2146205”: the GI50 worked out at 16.2 µM. “[Bis(aminomethyl)diethylsilane]tetrachloroplatinum(IV), CHEMBL2146203” returned a GI50 of 2.06 µM.
